# Assay results as given in PubChem BioAssay AID1347426 (Functional Genomics Laboratory (NCATS/FGL), 2020).
# The campaign covered roughly 31,000 sequences. About 1,400 (4.5%) were called active. This excerpt belongs to a sample that is enriched for actives. Values without a mark were called inactive.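 Rule for the calls: active = median seed-adjusted z-score above 1 or below -1; inactive = the rest.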
# Assay: Novel Modifiers of Survival Motor Neuron (SMN) Protein: Gene Identification via Genome-wide siRNA Screen;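 note: luminescence tracks full-length SMN protein made from the SMN2 reporter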
# Settings: HEK293T SMN2-luciferase reporter, siRNA knockdown, 72 h; actives lie on both sides
# Method in brief: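 Each of three siRNAs per gene is reverse-transfected (1 pmol) into reporter HEK293T cells whose luciferase output tracks SMN protein level. After 72 h culture, ONE-Glo luminescence is control-normalized, log10-transformed and MAD-standardized; Common Seed Analysis deprioritizes seed-driven hits.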
row,Sequence,median seed-adjusted z-score
1,CAGUAAGAAGGGUUCAAUATT against BTK,-0.0648
2,UGAUGACACCAACCACGAATT against CNP,-0.116
3,CCAGCGCAACAAAGGAAAATT against HMX1,1.3 (active)
4,GCCCUAAAGGAGAAAGUCATT against MAT2A,-1.9 (active)
5,CGCACAGUGCCUAACCCUATT against RAB26,0.171
6,GCAGCGUAGUUUUUGCGGATT against DOCK2,0.151
7,GAAACGAUAUGAAUGUAAATT against ZNF491,0.0642
8,CCUGGAUUACAUCUACUUATT against EPHB6,-0.0275
9,GGCGAGAUCUUUAUACGCATT against ZNF224,0.0073
10,AGAGAAUCCAGGAUCAGAATT against CHIT1,-0.578
11,CGCAGGUUCUACCAGAUGATT against HS3ST6,0
12,AGUCAGCUCCGAUACUUCATT against CAPN10,0.364
13,CGAGUAUACAGUAUACAGATT against CHAF1B,0.634
14,GGAUAGCUAAAGAAAUUCATT against IMPA1,-0.295
15,GUUAUGCCUUUAUUAAUUUTT against SF3B4,-2.56 (active)
16,CCAUUUGACUUUAUGGAGATT against RRM2,-3.84 (active)
17,CCUCAACUCUUAUAUUACATT against ZNF595,0.102
18,CAAGAGCAAGCAAACCUAATT against OLR1,0
19,GAUGCAUGUUUGUAAAAAUTT against KCNJ6,-1.6 (active)
20,GGAUCCCGCUGCACAAGUUTT against CTSD,-0.282
21,UGAACUUGAUGAAGGAGAATT against S100A7L2,0.283
22,GAUAGAUCGUUUUAAGAGATT against MST4,0.343
23,GCAAAUUGAUGAACCGGUUTT against CEP135,-0.2
24,GAGUCACAAUCGCAUGAAATT against FKBP9,0.359
25,GUAUGGAGAUCUCUACGGATT against RYR3,0
26,CGAUUAGAAAUCAACAUGATT against MLKL,0
27,UGAUGCCUGUGAUACACUATT against NEU1,-0.425

row,Sequence,median seed-adjusted z-score
1,GAACCGCUACAAGAACAUUTT against PTPN6,-0.515
2,UGGUGUCAGUGGAUCGCUATT against GPR101,-0.265
3,GGAUGUCGGCAACACGGAATT against MYBPC3,0.304
4,CGACGACGUGCAAGACCAATT against ZNF787,-0.0628
5,ACGCAACCCUCAACAGCUCTT against UTS2R,0.0819
6,CCUCAGCUUUUACAGCAAATT against RAD23A,-1.13 (active)
7,CGGUCUACAGCAUCGAGUATT against IL22RA1,-1.14 (active)
8,CAGUGGACUUCCAACCCAATT against SF3A1,-1.09 (active)
9,GGCAAGAUCUGUACCGUGATT against HPN,-0.0237
10,GCAGGUCACGGUUGAUGUATT against FANCA,0.418
11,GACCCAUACAGAAAGUAGATT against SSR1,-0.434
12,GCCUCAUCGUUCUGCAGAATT against ZNF628,-0.121
13,GAAACCCUAUUACGAUGAATT against SOX30,-0.167
14,GAAUUGCUGAUAAACCUAUTT against SMNDC1,-1.54 (active)
15,CCUAUGAUAUGGUUCCAGATT against COX5A,-0.348
16,ACCGCUAUGUCUACAUGUUTT against FADS6,-0.637
17,GGUUAGCUUAUGUUACAUATT against E2F3,-0.215
18,CUAUGAAAAUUGCAGGAGATT against GCM2,-0.241
19,CAAAGGCGAUAACAUCUAUTT against UBE2E1,0.888
20,GCCUUUAUGUCAUCCUCAATT against ZNF626,0.185
21,GGGACUGGGAUUUACGUUATT against MTMR11,-0.0244
22,GGGUCGACCUAUUUCCGAATT against DYSF,-0.23
23,GCACCUUCCGCGUCAUGUUTT against BTBD2,0.0303
24,GGGAUAAAUUUGACGUGGATT against SPAG1,0.413
25,GGAUGAGUACAGAUUUACATT against CLPX,-0.0436
26,CAACAACUAUGACCCAGGATT against CHRNE,0.349
27,AUAUCGCUGUGAUGCAAAATT against PLA2G12B,-0.162
